Test results published in ChEMBL document CHEMBL3988442, “University of Dundee, Small-Polar-MMV Screening Library” (2021).
“And” between values parts separate entries of the source, which are not always exact repeats. Equal values may be shown once. For part of these data: Entries with a potency or affinity are not part of this list.

Columns and labels:
Parameters in all cases: scale not given: direction of the effect not stated beside the values
[1] = molecular target: Protein translocase subunit SecA (Escherichia coli (strain K12)) (UniProt P10408); assay: Assay to Identify E. coli SecA ATPase Inhibitors; type: functional; conditions: 30 µM
Sequence of Protein translocase subunit SecA (Escherichia coli (strain K12)) (P10408 whole entry): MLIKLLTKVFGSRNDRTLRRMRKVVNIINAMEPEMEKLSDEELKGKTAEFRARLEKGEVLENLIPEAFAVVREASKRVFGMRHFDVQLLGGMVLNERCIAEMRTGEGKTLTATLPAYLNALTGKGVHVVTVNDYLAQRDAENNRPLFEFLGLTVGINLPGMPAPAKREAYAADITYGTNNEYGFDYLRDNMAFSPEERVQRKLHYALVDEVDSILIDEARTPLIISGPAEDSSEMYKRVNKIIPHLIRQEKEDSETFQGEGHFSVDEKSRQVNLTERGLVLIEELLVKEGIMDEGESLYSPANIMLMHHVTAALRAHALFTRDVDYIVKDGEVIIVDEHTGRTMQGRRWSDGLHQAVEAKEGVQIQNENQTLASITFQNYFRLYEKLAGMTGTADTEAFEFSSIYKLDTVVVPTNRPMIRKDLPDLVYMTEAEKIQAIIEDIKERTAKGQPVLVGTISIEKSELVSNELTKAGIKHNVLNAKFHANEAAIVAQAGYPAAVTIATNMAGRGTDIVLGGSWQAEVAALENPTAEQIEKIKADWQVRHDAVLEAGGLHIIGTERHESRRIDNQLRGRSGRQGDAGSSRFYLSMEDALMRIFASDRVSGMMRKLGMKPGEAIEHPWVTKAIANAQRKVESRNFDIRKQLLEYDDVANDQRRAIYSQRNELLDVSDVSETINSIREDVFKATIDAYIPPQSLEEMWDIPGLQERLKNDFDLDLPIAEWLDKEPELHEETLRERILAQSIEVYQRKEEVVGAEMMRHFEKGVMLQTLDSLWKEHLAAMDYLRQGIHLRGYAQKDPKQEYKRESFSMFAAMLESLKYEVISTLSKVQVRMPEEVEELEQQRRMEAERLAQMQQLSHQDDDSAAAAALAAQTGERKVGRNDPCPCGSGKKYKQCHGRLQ

[2] = molecular target: T1, Ubiquitin-activating enzyme e1, putative (Leishmania donovani (strain BPK282A1)) (UniProt E9BSI1); assay: Leishmania donovani Ubiquitin Activating Enzyme (LdE1); type: functional; conditions: 30 µM
T1 sequence (whole entry): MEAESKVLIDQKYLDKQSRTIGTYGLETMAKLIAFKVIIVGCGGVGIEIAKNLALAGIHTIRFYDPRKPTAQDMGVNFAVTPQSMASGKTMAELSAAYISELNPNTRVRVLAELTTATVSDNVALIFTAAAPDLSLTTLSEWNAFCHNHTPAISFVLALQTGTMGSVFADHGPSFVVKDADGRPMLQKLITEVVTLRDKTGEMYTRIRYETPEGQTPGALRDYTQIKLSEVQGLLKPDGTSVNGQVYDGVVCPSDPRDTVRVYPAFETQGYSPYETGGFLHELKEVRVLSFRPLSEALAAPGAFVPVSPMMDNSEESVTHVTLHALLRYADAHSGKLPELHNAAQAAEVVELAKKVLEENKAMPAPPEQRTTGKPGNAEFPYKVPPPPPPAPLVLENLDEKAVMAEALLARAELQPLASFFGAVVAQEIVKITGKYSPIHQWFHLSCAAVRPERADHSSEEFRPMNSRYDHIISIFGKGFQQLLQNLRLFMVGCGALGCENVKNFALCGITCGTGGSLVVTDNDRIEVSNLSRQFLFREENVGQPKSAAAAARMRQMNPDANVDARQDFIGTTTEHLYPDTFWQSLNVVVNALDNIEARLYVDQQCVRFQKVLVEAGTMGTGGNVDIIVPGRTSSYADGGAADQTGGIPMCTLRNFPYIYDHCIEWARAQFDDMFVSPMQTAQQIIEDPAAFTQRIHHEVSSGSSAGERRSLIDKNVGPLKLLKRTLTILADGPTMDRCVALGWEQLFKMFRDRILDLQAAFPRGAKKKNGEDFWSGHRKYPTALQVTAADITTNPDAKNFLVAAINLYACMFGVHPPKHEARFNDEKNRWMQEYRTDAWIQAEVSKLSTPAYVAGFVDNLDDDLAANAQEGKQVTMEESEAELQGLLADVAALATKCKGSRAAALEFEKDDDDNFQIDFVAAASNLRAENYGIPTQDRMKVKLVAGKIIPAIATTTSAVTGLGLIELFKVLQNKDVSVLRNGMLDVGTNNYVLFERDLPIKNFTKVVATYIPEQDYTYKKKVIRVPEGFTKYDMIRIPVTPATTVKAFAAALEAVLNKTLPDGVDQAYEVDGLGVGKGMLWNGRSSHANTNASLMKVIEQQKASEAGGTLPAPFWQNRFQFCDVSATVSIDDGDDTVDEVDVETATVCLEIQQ

[3] = molecular target: Sialic acid-binding Ig-like lectin 9 (Homo sapiens) (UniProt Q9Y336); assay: Hs-Siglec9 ALPHAscreen SOP 20170721; conditions: 10 µM
Sequence of Sialic acid-binding Ig-like lectin 9 (Homo sapiens) (Q9Y336 whole entry): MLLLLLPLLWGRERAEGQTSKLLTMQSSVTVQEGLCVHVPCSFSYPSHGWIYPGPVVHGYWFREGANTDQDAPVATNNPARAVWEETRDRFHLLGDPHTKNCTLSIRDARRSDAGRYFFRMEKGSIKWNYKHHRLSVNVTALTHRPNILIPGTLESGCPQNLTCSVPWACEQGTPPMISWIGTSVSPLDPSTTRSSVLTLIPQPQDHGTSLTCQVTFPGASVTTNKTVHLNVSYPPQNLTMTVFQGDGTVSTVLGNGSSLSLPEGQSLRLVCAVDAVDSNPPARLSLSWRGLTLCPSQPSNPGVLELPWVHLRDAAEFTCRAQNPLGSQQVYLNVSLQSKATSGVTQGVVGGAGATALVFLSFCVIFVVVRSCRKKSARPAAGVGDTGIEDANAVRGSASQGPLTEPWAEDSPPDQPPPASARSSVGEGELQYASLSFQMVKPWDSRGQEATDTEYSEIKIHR

Trypanosoma cruzi = assay: Trypanosoma cruzi phosphomannomutase and mannose-1-phosphate guanylyltransferase assay; type: functional; conditions: 10 µM
[4] = molecular target: T2, Arginase-2, mitochondrial (Homo sapiens) (UniProt P78540); assay: in vitro enzyme assay to detect the production of urea directly proportional to the activity of Arginase II; type: functional; conditions: 33.3 µM; further: in the data most compounds retested in dose-response had high values
T2 sequence (whole entry): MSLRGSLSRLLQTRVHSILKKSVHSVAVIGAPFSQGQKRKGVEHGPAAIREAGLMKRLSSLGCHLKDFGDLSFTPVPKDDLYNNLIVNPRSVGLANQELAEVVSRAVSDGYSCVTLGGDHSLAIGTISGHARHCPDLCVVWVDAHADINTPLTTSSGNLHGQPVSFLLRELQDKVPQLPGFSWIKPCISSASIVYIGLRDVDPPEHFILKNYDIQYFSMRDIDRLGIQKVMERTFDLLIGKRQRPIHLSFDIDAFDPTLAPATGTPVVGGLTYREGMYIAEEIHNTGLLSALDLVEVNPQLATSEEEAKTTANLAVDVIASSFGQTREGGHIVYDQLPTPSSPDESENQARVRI

[5] = molecular target: T3, Proteasome subunit beta (Trypanosoma cruzi) (UniProt O96673); assay: Trypanosoma cruzi proteasome chymotrypsin-like activity (TcProtChymo) assay.; further: in the data most compounds retested in dose-response had high values; type: functional; conditions: 9.37 µM
T3 sequence (whole entry): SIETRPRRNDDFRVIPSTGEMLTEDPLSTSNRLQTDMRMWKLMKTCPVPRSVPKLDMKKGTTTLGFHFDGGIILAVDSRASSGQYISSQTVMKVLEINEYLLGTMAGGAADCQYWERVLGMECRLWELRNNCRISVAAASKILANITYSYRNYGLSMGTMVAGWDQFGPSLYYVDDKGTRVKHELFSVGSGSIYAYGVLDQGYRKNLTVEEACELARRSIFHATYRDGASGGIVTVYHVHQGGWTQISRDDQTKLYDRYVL

Homo sapiens = species on record: Homo sapiens; assay: To identify inhibition of the IFN signalling (Jak-Stat) pathway via expression of an eGFP reporter gene under the control of an IFN-stimulated response element (ISRE) containing MxA promoter.; type: functional; conditions: 30 µM
[6] = molecular target: T4, Tyrosyl-tRNA synthetase, putative (Trypanosoma cruzi (strain CL Brener)) (UniProt Q4DSP6); assay: Trypanosoma cruzi tyrosyl tRNA synthetase (TcYRS) _High Tyrosine SOP; type: functional; conditions: 30 µM; further: in the data most compounds retested in dose-response had high values
T4 sequence (whole entry): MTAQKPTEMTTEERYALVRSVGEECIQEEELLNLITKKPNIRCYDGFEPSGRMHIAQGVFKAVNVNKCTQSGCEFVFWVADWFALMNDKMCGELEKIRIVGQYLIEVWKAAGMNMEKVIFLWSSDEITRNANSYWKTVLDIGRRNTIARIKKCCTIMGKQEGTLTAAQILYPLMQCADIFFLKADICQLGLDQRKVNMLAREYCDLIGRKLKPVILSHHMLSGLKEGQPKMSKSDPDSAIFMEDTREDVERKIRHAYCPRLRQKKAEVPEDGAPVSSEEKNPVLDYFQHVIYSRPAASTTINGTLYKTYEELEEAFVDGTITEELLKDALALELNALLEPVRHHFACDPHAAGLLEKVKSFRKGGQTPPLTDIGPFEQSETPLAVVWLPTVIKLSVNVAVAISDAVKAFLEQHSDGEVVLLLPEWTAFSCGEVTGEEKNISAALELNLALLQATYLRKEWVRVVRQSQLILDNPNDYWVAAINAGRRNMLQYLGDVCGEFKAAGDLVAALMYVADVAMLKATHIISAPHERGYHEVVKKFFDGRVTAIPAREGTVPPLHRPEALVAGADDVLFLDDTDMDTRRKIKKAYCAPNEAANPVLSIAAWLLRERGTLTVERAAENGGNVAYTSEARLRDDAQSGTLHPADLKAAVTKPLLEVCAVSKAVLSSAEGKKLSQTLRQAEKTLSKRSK

[7] = molecular target: T4, Tyrosyl-tRNA synthetase, putative (Trypanosoma cruzi (strain CL Brener)); assay: Trypanosoma cruzi tyrosyl tRNA synthetase (TcYRS) SOP; type: functional; conditions: 30 µM
[8] = molecular target: Chromo domain-containing protein 1 (Saccharomyces cerevisiae (strain ATCC 204508 / S288c) (Baker's yeast)) (UniProt P32657); assay: ScCHD-1 Enzyme Inhibition Assay; type: functional; conditions: 30 µM; further: in the data most compounds retested in dose-response had high values
Sequence of Chromo domain-containing protein 1 (Saccharomyces cerevisiae (strain ATCC 204508 / S288c) (Baker's yeast)) (P32657 whole entry, the tested form may be a part): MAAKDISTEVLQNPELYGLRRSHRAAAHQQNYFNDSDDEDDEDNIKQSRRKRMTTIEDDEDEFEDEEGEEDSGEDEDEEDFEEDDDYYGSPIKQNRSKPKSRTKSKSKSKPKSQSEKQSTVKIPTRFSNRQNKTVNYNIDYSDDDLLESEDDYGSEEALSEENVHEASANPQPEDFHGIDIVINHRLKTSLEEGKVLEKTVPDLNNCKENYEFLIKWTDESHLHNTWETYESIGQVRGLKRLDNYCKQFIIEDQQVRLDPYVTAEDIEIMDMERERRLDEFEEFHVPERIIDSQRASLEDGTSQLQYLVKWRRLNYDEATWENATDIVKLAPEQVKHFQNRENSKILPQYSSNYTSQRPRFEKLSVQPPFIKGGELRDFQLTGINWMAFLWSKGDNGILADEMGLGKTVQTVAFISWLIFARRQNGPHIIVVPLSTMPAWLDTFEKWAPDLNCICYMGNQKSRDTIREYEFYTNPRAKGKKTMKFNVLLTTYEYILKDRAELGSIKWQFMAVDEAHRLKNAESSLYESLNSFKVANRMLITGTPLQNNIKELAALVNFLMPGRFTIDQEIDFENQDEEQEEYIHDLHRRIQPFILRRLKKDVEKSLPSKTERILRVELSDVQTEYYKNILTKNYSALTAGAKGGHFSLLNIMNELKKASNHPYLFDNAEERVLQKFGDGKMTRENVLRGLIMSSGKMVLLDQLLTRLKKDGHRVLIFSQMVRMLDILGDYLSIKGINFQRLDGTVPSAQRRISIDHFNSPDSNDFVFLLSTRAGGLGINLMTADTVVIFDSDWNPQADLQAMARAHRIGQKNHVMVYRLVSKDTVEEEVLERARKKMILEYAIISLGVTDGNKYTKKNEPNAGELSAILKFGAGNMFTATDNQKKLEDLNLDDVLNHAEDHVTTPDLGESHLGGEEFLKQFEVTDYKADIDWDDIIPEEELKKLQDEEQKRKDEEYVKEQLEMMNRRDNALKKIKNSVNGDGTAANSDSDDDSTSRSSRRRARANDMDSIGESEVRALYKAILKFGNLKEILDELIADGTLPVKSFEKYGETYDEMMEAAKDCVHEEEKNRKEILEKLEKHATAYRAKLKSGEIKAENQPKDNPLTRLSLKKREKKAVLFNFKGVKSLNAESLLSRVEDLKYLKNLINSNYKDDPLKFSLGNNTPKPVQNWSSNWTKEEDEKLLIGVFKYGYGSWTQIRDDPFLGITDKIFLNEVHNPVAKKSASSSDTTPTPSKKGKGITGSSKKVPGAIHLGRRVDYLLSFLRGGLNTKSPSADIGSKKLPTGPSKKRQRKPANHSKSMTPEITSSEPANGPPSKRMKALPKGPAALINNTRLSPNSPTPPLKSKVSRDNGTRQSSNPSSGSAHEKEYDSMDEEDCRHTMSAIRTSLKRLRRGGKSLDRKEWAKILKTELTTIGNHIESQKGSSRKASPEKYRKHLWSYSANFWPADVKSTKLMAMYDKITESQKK

N/A = assay: Trypanosoma cruzi proteasome luciferase counter-screen; type: functional; conditions: 9.37 µM

| Compound | Percent Effect [1] [%] | Percent Effect [2] [%] | Percent Effect [3] [%] | Percent Effect (Trypanosoma cruzi) [%] | Percent Effect [4] [%] | Percent Effect [5] [%] | Percent Effect (Homo sapiens) [%] | Percent Effect [6] [%] | Percent Effect [7] [%] | Percent Effect [8] [%] | Percent Effect (N/A) |
| --- | --- | --- | --- | --- | --- | --- | --- | --- | --- | --- | --- |
| Cc1cc(C)n(C2CCCN(C(=O)COCC(F)(F)F)C2)n1 (stereo not given) | -4.46 | 2.56 | 11.4 | 0.657 | 6.15 | -7.59 | -11.3 | 1.44 | -1.21 | -0.331 | – |
| CCc1n[nH]c(C2CN(C(=O)c3nc(C)n4ccccc34)CCO2)n1 (stereo not given) | -2.26 | 13 | 11.1 | -1.49 | 10 | 9.82 | -10.3 | 4.9 | 16.5 | -11 | – |
| CCCNC(=O)NCc1cccnc1OC | -1.2 | 13.3 | 0.677 | -0.803 | 2.66 | 14.2 | 18.8 | 2.63 | 10.3 | -6.38 | – |
| CC(=O)N1CCC2(CCN(C(=O)c3ccc(C)c(C(F)(F)F)c3)CC2)C1 | -3.18 | 14.3 | 1.63 | -7.69 | 7.29 | 19.5 | 17.8 | 7.89 | 0 | -3.98 | – |
| Cc1cnc(CN2CCCC(c3cc(C(F)(F)F)[nH]n3)C2)cn1 (stereo not given) | -4.31 | 2.67 | 2.93 | -2.21 | 3.55 | 2.97 | 10.5 | 4.74 | 17.9 | -4.75 | – |
| CC(=O)N1CCC2(CC1)C(=O)N(CC1CC1)c1ccccc12 | -5.06 | 9.09 | -0.719 | -3.56 | 5.48 | 10.6 | 6.99 | 3.87 | 7.5 | -7.42 | – |
| CC(NC(=O)N1CCC(OCc2ccccc2)CC1)c1nncn1C (stereo not given) | -3.83 | 5.33 | -0.332 | 7.63 | 1.33 | 14.8 | 15.6 | 2.63 | 12.8 | -8.27 | – |
| NC(=O)c1ccc(S(=O)(=O)NC(=O)COc2ccc3c(c2)CCC3)cc1 | -4.96 | 7.69 | -3.01 | 8.54 | 0.82 | 4.01 | 4.26 | 3.35 | 10.8 | 6.22 | – |
| COc1ccccc1OC1CCN(Cc2cnc(N(C)C)nc2)CC1 | -8.85 | 0 | 3.25 | -1.84 | -3.15 | – | 1.97 | 3.72 | 9.76 | -4 | 13.7% and 17.2% |
| c1csc(-c2nc(CNC3CCc4ncnn4C3)cs2)c1 (stereo not given) | -3.1 | 10.3 | 2.55 | 0.469 | 2.05 | 7.93 | 0.908 | 6.22 | 18.1 | 1.57 | – |
| c1cncc(N2CCOCC3(CCCN(c4nncs4)C3)C2)c1 (stereo not given) | -4.46 | -3.9 | -2.68 | -1.27 | -2.02 | 7.33 | 2.84 | 2.63 | 7.69 | 3.64 | – |
| O=C(c1ccc(F)cc1F)N1CC[C@H](O)[C@@H](N2CCOCC2)CC1 | -1.33 | 6.67 | 3.3 | -1.58 | 3.98 | 3.94 | 12.8 | 2.12 | 7.5 | -18.1 | – |
| Cn1cccc1C(=O)N1CCCC2(CCCN2Cc2cccnc2)C1 (stereo not given) | -10.1 | -1.3 | -0.843 | -1.85 | -6.88 | 7.33 | 9.38 | -2.63 | 2.56 | -0.361 | – |
| CNc1ccc(CC2CCCN(C(=O)c3cnc(C)nc3)C2)nn1 (stereo not given) | 0.212 | 12 | -9.66 | -0.197 | 4.87 | 17.1 | 12.2 | 5.29 | 12.5 | -20.6 | – |
| Cc1ccn(CCC(=O)N2CCOC(c3nc(-c4cccs4)no3)C2)n1 (stereo not given) | 1.88 | 9.33 | 1.5 | -5.52 | 4.42 | 8.7 | 7.42 | 2.12 | 10 | -26.2 | – |
| Fc1cnc(N2CCOC3(CCN(Cc4ccsc4)CC3)C2)nc1 | -0.851 | 3.9 | -6.39 | -6.52 | 6.88 | – | 4.01 | 11.1 | 7.69 | -4.59 | 5.37% and 9.17% |
| Cc1cnn(CC2CCCCN2CCCS(N)(=O)=O)c1 (stereo not given) | -1.01 | 21.3 | -1.72 | -2.01 | 3.55 | 11.3 | 8.53 | 5.79 | -2.56 | -12.4 | – |
| CC(C)c1nccn1-c1cccc(C2CCCN2S(=O)(=O)N(C)C)n1 (stereo not given) | 1.33 | -17.3 | -5.7 | -2.76 | -1.77 | 14.8 | 39.9 | 4.23 | 10 | -18 | – |
| Cc1[nH]/c(=N\C(=O)c2csc(NCC(C)C)n2)sc1C | -5.08 | 5.41 | 2.69 | -3.2 | -2.45 | – | 20.5 | 5.85 | 21.9 | 0.249 | 53.4% and 61% |
| O=C(c1ccco1)N1C[C@H]2CCCN(Cc3cccs3)[C@H]2C1 | -3.68 | 14.3 | -9.29 | -4.58 | -2.02 | 15.1 | 28.2 | 3.68 | 7.69 | -4.26 | – |
| NC(=O)CN1CCC(C(=O)N2CCCC(OCc3cccnc3)C2)CC1 (stereo not given) | -5.86 | 2.7 | 1.65 | -2.23 | -0.35 | 6.16 | 9.22 | 4.79 | 14.6 | 1.71 | – |
